# Bioassay records deposited in PubChem BioAssay by Sanford-Burnham Center for Chemical Genomics.
# An excerpt weighted towards active compounds, which were near 3% of everything screened.
# PPC-1+TRAIL kill: kills PPC-1 cancer cells in the presence of TRAIL; PPC-1 cells + TRAIL, ATPLite viability luminescence; 220,000 tested, 0.41% active; cell killing (% activity), % at 4 µM or 5 µM;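 active = cell killing above 50% in the first pass at 4 µM, then a duplicate retest at 5 µM averaging 50% or more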;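 note: plate controls were cells with TRAIL plus DMSO for no effect and medium-only wells lacking cells for full effect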
# SENP8 block-1: inhibitors of human SENP8 protease. purified SENP8, Z-RLRGG-aminoluciferin cleavage, luminescence. inhibition, % at 10 µM. 330,000 tested, 1.2% active. AID 2540; in the data active = inhibition above about 50%
# Target sequence (Q96LD8 whole entry, looked up): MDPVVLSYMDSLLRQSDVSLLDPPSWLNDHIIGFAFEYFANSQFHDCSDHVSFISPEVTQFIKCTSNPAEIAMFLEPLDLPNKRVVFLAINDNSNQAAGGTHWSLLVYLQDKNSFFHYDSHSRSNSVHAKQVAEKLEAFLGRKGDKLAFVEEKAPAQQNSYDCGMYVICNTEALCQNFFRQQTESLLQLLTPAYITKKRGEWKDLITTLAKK
# SENP8 block-2: inhibitors of human SENP8 protease; 360,000 tested, 0.64% active; inhibition, % at 20 µM; Q96LD8; recombinant SENP8, Nedd8 substrate fluorescence; in the data active = inhibition mostly above about 40%, no sharp cut-off; inactive = mostly below about 27%
# SENP6 block: SENP6 protease inhibition. inhibition, % at 10 µM. 330,000 tested, 1.8% active. AID 2599. Q9GZR1. Recombinant SENP6 catalytic domain, aminoluciferin luminescence;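 active = inhibition above about 50% at the single tested dose, limit read from the data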;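 note: plate controls were DMSO wells with enzyme for no effect and DMSO wells lacking enzyme for full effect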
# SENP7 block: inhibitors of human SENP7 protease. 330,000 tested, 1.5% active. recombinant SENP7, Z-RLRGG-aminoluciferin luminescence, 40 min. AID 434973. Q9BQF6. inhibition, % at 5 µM;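 active = inhibition above about 50% at the single test dose, limit read from the data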;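 note: plate controls were DMSO with enzyme for no effect and no enzyme buffer wells for full effect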
# C8 TRAIL sens: caspase-8 TRAIL sensitization; NB7+C8 cells + TRAIL, ATPlite viability luminescence; inhibition (viability loss, TRAIL sensitization), % at 10 µM; 360,000 tested, 1% active;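 active = compounds causing at least 50% loss of cell viability in the single-dose screen, relative to plate controls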
# SENP8 conf: human SENP8 inhibition, confirmed; shares compounds with SENP7 block; Recombinant SENP8, Z-RLRGG-aminoluciferin luminescence, 60 min; inhibition, % at 12.5 µM; 6,200 tested, 40% active; AID 488912;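 active = mean inhibition across replicates above about 50%, limit read from the data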
# SENP6 conf: confirmation of human SENP6 protease inhibitors. shares compounds with SENP7 block. recombinant SENP6, Z-RLRGG-aminoluciferin luminescence. inhibition, % at 12.5 µM. 6,200 tested, 58% active. AID 488915
# SENP7 conf: human SENP7 inhibition, confirmed; shares compounds with SENP7 block; recombinant SENP7, Z-RLRGG-aminoluciferin luminescence, 40 min; inhibition, % at 12.5 µM; 6,200 tested, 69% active; AID 488917
# Casp3 select: selectivity test for SENP inhibitors: human caspase-3 inhibition; shares compounds with SENP7 block; purified caspase-3, Z-DEVD-aminoluciferin luminescence, 60 min; inhibition, % at 12.5 µM; 6,200 tested, 60% active; AID 488918;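 active = mean inhibition above about 50%, limit read from the data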;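 note: plate controls were enzyme with DMSO for no effect and wells without caspase-3 for full effect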
# Target sequence (P42574 28-227 limits assumed): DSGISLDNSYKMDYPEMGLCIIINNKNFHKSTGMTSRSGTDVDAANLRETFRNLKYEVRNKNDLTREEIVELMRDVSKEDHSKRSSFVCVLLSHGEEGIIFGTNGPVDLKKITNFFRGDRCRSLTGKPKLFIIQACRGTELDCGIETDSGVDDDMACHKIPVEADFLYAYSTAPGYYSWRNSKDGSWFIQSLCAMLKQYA
# SENP luc ctr: counter-screen for SENP inhibitors: luminescence interference; inhibition, % at 12.5 µM; 6,200 tested, 39% active; AID 488919; shares compounds with SENP7 block; Pre-incubated SENP8/Z-RLRGG-aminoluciferin, luciferase luminescence interference;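 active = mean inhibition above about 50% when retested at one dose, limit read from the data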;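 note: plate controls were DMSO wells with completed reaction for no effect and substrate without enzyme for full effect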
# An asterisk follows results filed as active; i = inactive; . = no result shown.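 Rule for the calls, unless noted: active = mean inhibition above about 50% in the one-dose retest (limit read from the data); inactive = the rest.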
SMILES,PPC-1+TRAIL kill,SENP8 block-1,SENP8 block-2,SENP6 block,SENP7 block,C8 TRAIL sens,SENP8 conf,SENP6 conf,SENP7 conf,Casp3 select,SENP luc ctr
O=C1C=C(c2ccccc2)C(c2ccccc2)C1O (stereo unspecified),.,.,24,.,.,-4,.,.,.,.,.
Cc1ccc(OCc2ccc(C(=O)N3CCOCC3)cc2)cc1C,9,75*,33,83*,90*,1,-7,74*,94*,84*,80*
O=C(c1ccccc1)n1ccn(-c2ccccc2)c1=S,12,8,-324,2,2,21,.,.,.,.,.
CCOc1ccc(-c2csc(NC(=O)c3ccco3)n2)cc1,.,20,-34,45,32,-10,.,.,.,.,.
O=C(NCCCNC(=O)c1cc(Cl)ccc1Cl)c1ccccn1,.,3,4,19,-4,8,.,.,.,.,.
COc1ccc(-c2csc(NC(=O)c3ccccc3F)c2C(=O)O)cc1,.,60*,-43,68*,18,15,14,73*,90*,75*,76*
O=C1CN(C(=O)COC(=O)c2cc(Cl)ccc2[N+](=O)[O-])c2ccccc2N1,.,.,0,.,.,5,.,.,.,.,.
O=C(NCc1ccccc1)c1cc(C2COCCN2C(=O)OCCF)on1 (stereo unspecified),.,.,8,.,.,8,.,.,.,.,.
O=C(c1ccc(F)cc1)c1cc2ccc(O)cc2oc1=O,.,97*,-154,97*,99*,10,99*,100*,103*,98*,98*
Cc1nn2cc(-c3ccccc3)nc2[nH]c1=O,-8,38,-497,72*,24,8,66*,61*,89*,89*,29
O=C(Nc1nc2ccc(Br)cc2s1)c1ccco1,.,58*,-76,75*,63*,35,33,64*,90*,69*,30
CCOC(=O)c1ccc(NC(=O)c2ccccc2[N+](=O)[O-])cc1,10,-7,12,-17,-2,25,.,.,.,.,.
Fc1ccc(Nc2nc(-c3cccnc3)cs2)cc1,.,2,1,25,34,6,.,.,.,.,.
COc1cc(C(=O)Nc2scc(-c3ccc(C)cc3)c2C(=O)O)cc(OC)c1OC,.,0,-147,-9,-9,6,.,.,.,.,.
Cc1cc2nc(-c3ccc(NC(=O)C(C)C)cc3)oc2cc1C,12,21,i,26,70*,21,14,14,29,45,17
O=C(c1ccccc1)c1ccc(N2CCOCC2)cc1,.,.,-54,.,.,23,.,.,.,.,.
COc1cccc(C(C(=O)NCc2ccccc2)N2CCN(c3ccccc3F)CC2)c1OC (stereo unspecified),.,.,18,.,.,13,.,.,.,.,.
Cc1ccc(S(=O)(=O)N2CCN(C(=O)COC(=O)CC(C)c3ccccc3)CC2)c(C)c1 (stereo unspecified),.,-2,1,-8,-5,3,.,.,.,.,.
CCN1C[C@@H]2[C@@H]3C(=O)N(Cc4ccccc4)C(=O)[C@@H]3[C@](CC)(C1=O)N2C(=O)c1ccccc1,.,.,8,.,.,9,.,.,.,.,.
Cc1ccc(O)c(-c2cc3ccccc3[nH]2)c1,-20,49,-274,71*,53*,3,62*,62*,83*,16,71*
O=S1(=O)CC/C(=N/Nc2ccccn2)c2cc(F)ccc21,12,-7,8,-15,63*,-11,4,7,8,4,2
O=C(Nc1cccs1)Nc1ccc(Br)cc1F,21,11,4,64*,13,6,22,22,61*,23,22
Cc1ccsc1C(=O)OCc1cc(=O)n2ccsc2n1,.,48,-63,53*,57*,15,27,50,82*,81*,11
Cc1ccc2nc(NC(=O)c3ccc(Br)o3)sc2c1,.,60*,-226,73*,87*,48,36,38,48,44,14
NS(=O)(=O)c1ccc(NC2=CC(=O)C(=O)c3ccccc32)cc1,.,88*,50*,87*,42,64*,12,94*,84*,14,15
SMILES,PPC-1+TRAIL kill,SENP8 block-1,SENP8 block-2,SENP6 block,SENP7 block,C8 TRAIL sens,SENP8 conf,SENP6 conf,SENP7 conf,Casp3 select,SENP luc ctr
COc1cccc(C(=O)O/N=C(\N)c2ccncc2)c1,18,43,7,-1,67*,53*,47,44,78*,83*,59*
CC1(N=Cc2cc(Cl)ccc2O)COP(=O)(NC2CCCC2)OC1 (stereo unspecified),.,.,-1,.,.,1,.,.,.,.,.
c1ccc(C[C@H]2CN=C(Nc3ccccc3)N2CC2CCCC2)cc1,.,.,11,.,.,5,.,.,.,.,.
CC1=NN(C(N)=S)C(=O)C1N=Nc1ccccc1C (stereo unspecified),15,75*,35,-2,48,-7,31,41,58*,70*,23
O=C(Nc1nc2ccccc2s1)c1ccc(OCC2CCCO2)cc1 (stereo unspecified),22,53*,-155,71*,77*,67*,42,73*,93*,62*,46
O=C(O)c1ccc2ncsc2c1,11,3,31,-15,3,2,.,.,.,.,.
COc1cc(-c2cc(=O)c3ccccc3o2)ccc1O,-23,-3,12,2,-1,9,.,.,.,.,.
Cc1ccc(C)c(Nc2nc(N)c3ccccc3n2)c1,24,46,-119,58*,49,35,27,30,75*,65*,44
COc1ccc(-c2cn(CCc3c[nH]c4ccccc34)nn2)cc1,.,-4,1,-2,0,12,.,.,.,.,.
CCN(CC)S(=O)(=O)c1ccc(N=Nc2cc(C)cc(Br)c2O)cc1,.,-2,34,-6,-10,1,.,.,.,.,.
Cc1[nH][nH]c(=O)c1N=Nc1ccc(F)cc1,.,6,31,9,12,7,.,.,.,.,.
Cc1ccc(-c2nc3cc(Cl)ccc3o2)cc1,-12,75*,0,91*,90*,31,7,17,35,13,6
NC1=NC(=O)/C(=C\c2cccs2)S1,11,-16,0,-26,-11,1,.,.,.,.,.
